The results in this text go back to PubChem BioAssay AID431 (Sanford-Burnham Center for Chemical Genomics, 2006).

Structures are written as SMILES. Hit rate of the full screen: of about 63,000 compounds, about 1,100 (1.7%) were called active. What follows is part of a selection rich in actives, with near analogues and random picks from the rest. Potency and affinity values are given separately. A number with no mark means an inactive call.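 Rule for the calls: active = compounds whose percent cytotoxicity in the single-dose primary screen, scaled between solvent and toxic-drug controls, exceeds 50; inactive = the rest.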

The experiment can be described thus: cytotoxicity in KRAS-transformed pancreatic duct cells, primary screen, cell-based, fluorescence, HTS (AID 431).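 Note: 0% = DMSO solvent wells and 100% = doxorubicin-treated wells.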 The note with it: HPDE-C7K KRASV12 cells, Alamar Blue viability, 48 h; at 10 µM; active compounds read high.
For the molecule `COc1ccc(CN(CCCN2CCOCC2)C(=O)Nc2ccccc2)cc1OC`, the cytotoxicity is 13.2%.

As for `C=CCn1c(SCC(=O)Nc2cc(C)ccc2C)nnc1-c1cnccn1`, the cytotoxicity is -12.5%. Regarding `Cc1ccc(NC(=O)c2oc3ccccc3c2NC(=O)c2ccc3c(c2)OCO3)cc1`, the cytotoxicity was -7.7%. As to `CCc1ccc(OCc2nc(-c3ccccn3)no2)c(Br)c1`, the cytotoxicity is 30.6%. To `CCn1c2ccccc2c2cc(CN3CCN(C(=O)c4ccco4)CC3)ccc21` belongs -16%; to `CCn1c(N)c(C(=O)NCc2ccco2)sc1=S`, -5.3%. As for `COCCNC(=O)C(c1ccc(C)o1)N(C(=O)c1snc(C(N)=O)c1N)c1cccc(C)c1` (configuration not stated), the figure is -12.1%; as for `CCCOc1ccccc1C1CC(=O)Nc2cc3c(cc21)OCCO3` (configuration not stated), 73.4% (active); as for `CC(=O)N1CCc2ccc(C(=O)CN3CCN(c4cccc(C)c4C)CC3)cc21`, -16.3%. As for `Cc1c(-c2nc(N)nc(Nc3ccccc3)n2)oc2ccccc12`, the figure is 68.7% (active).

As to `Cc1ccc2nc(-c3cccc(NC(=O)c4ccco4)c3)[nH]c2c1`, the cytotoxicity is 65.5% (active). As for `O=C(Cn1ncc2c(=O)oc3ccccc3c21)NC1CC1`, the figure is -0.5%; as for `CCc1c(C)nc2ncnn2c1N1CCCC(C(=O)NCCc2ccccc2)C1` (configuration not stated), 2.2%; as for `CCOC(=O)c1ccc(NC(=O)CCC(=O)OC)cc1`, 0%. As for `CCC(NC(C)C)C(O)c1ccc(O)c(O)c1` (configuration not stated), the figure is 2.8%. Consider `COc1ccc(/C(O)=C2/C(=O)C(=O)N(CCCC(=O)O)C2c2ccc(OC)c(OC)c2)cc1` (configuration not stated), for which the cytotoxicity was -0.6%.

On to `O=C(CSc1nc2ccccc2c(=O)n1Cc1ccco1)NCc1ccco1`, for which the cytotoxicity is -11.8%. As for `c1ccc(N(c2ccccc2)c2nc(N3CCCC3)nc(-n3ccnc3)n2)cc1`, the figure is 1.4%; as for `O=C(NCc1ccccn1)C1CCC(=O)N1C1CCCC1` (configuration not stated), 2.2%; as for `CSC1=C(C#N)C2(CCCC2)C(C#N)=C(N)N1`, 30.6%. To `COCc1nnc(NC(=O)c2ccc(S(=O)(=O)N(C)c3ccccc3)cc2)o1` belongs 36.3%; to `CCc1nnc(NC(=O)CSc2nnc(-c3ccccc3O)n2-c2ccc(C)cc2)s1`, -7.5%; to `Cn1c(=O)[nH]c(=O)c2c1nc(CN1CCN(c3cccc(Cl)c3)CC1)n2Cc1ccccc1Cl`, 2.2%.

Consider `Cc1nc2ccc3nc(NC(=O)c4ccc5c(c4)OCCO5)sc3c2s1`, for which the cytotoxicity was -0.1%. As for `CCCn1c(=O)c(C(=O)Nc2nnc(C)s2)c(O)c2ccccc21`, the figure is 62.2% (active); as for `Cc1nnc2sc(-c3cccc(NC(=O)c4cccnc4)c3)nn12`, -1%; as for `CCC(C)C1C(C#N)=C(N)Oc2n[nH]c(C)c21` (configuration not stated), 7.5%. To `Cc1ccc(C2CC(=O)Nc3cc4c(cc32)OCCO4)s1` (configuration not stated) belongs 7.5%; to `Cc1ccc(-n2c3c(cc(C(=O)Nc4cccc(C)n4)c2=O)C(=O)CCC3)cc1`, -27.1%; to `Cc1ccc(S(=O)(=O)C(C#N)c2nc3ccccc3nc2N2CCCC2)cc1C` (configuration not stated), 56.7% (active). In the case of `COc1cc(C(=O)NCc2ccc(-c3nc4ccccc4o3)cc2)cc(OC)c1OC`, the cytotoxicity is 2.5%.

Consider `COc1ccc(Cl)cc1S(=O)(=O)N1CCN(C(=O)c2cc(OC)c(OC)c(OC)c2)CC1`, for which the cytotoxicity is -3.4%. On to `COC(=O)c1ccc(C2/C(=C(\O)c3ccc(OC)c(C)c3)C(=O)C(=O)N2c2cc(C)on2)cc1` (configuration not stated), for which the cytotoxicity was 13.9%.

As to `Cc1ccc(-c2noc(CCC(=O)N3CCCC3)n2)cc1`, the cytotoxicity was -6.9%. To `COc1ccccc1-c1nn2c(-c3ccccc3Cl)nnc2s1` belongs -7.7%; to `CN(C)S(=O)(=O)c1ccc2c(c1)c(=O)c(C(=O)N1CCN(c3ccccn3)CC1)cn2C`, 5%. To `CCOC(=O)C(C)Oc1cccc2c(=O)n(CC(=O)NCc3ccco3)ccc12` (configuration not stated) belongs 61.1% (active).

As to `O=C(NC1CCCCC1)C(c1ccc(F)cc1)N(Cc1ccco1)C(=O)Cn1nnc2ccccc21` (configuration not stated), the cytotoxicity was -8.2%. To `Cc1[nH]c2ccc(-c3nnc(SCC(=O)N4CCCc5ccccc54)o3)cc2c1C` belongs 2.9%; to `CCn1c(=N)n(CC(O)COc2cccc(C)c2)c2ccccc21` (configuration not stated), 23.6%; to `CCCCn1c(=N)n(CC(O)COc2ccccc2)c2ccccc21` (configuration not stated), 13.3%.

`CCOc1ccc(C2CC(c3ccc(F)cc3)n3ncnc3N2)cc1` (configuration not stated): the cytotoxicity is 3.1%.

For `CCOC(=O)c1ccccc1NC(=O)C1COc2ccccc2O1` (configuration not stated), the cytotoxicity was -10.4%. To `Cc1c(C(=O)N2CCOCC2)[nH]c2c1C(=O)CC(c1ccccc1Cl)C2` (configuration not stated) belongs 55.9% (active); to `CCCC(=O)Nc1ccc(Cl)c(NC(=O)c2ccco2)c1`, 3.9%. Consider `Cc1ccc(/C=c2/sc3nnc(-c4ccccc4Cl)n3c2=O)o1`, for which the cytotoxicity was 50.1% (active). As for `CC(C)=C1C2C=CC1C(C(=O)Nc1cc(C)ccc1C)C2C(=O)O` (configuration not stated), the figure is -14.9%.

In the case of `Oc1ccc(-c2[nH]ncc2-c2ccc(Cl)cc2)c(O)c1`, the cytotoxicity was 49.9%. As for `N#Cc1nc(Cc2cccc3ccccc23)oc1NCc1ccco1`, the figure is 63.1% (active). As for `CCCCN(CC)S(=O)(=O)N1CCC(C(=O)NCc2ccc(F)cc2)CC1`, the figure is -8.2%. As for `CCOC(=O)C1CCN(c2ncnc3c2cnn3-c2ccccc2)CC1`, the figure is 2.3%; as for `CCOc1ccc(C(=O)Nc2ccc3c(c2)OCO3)cc1OCC`, -16.6%.

As to `CN1C(=O)/C(=C2/C=CC=CN2C)OC1=S`, the cytotoxicity was -24.5%. For `O=C(Nc1ccccc1N1CCCC1)c1ccc(Br)o1`, the cytotoxicity was -3.3%. Consider `c1coc(CNc2ncnc3sc4c(c23)CCCCC4)c1`, for which the cytotoxicity is -13.4%. Consider `CCc1nc(SCc2ccccn2)c2c(=O)n(C)c(=O)n(C)c2n1`, for which the cytotoxicity is -2.5%. As to `CCCCN(CC)S(=O)(=O)c1ccc(C(=O)Nc2nnc(-c3ccccc3Cl)o2)cc1`, the cytotoxicity is 58.3% (active).

As for `CCCC(=O)Nc1nnc(-c2ccc(Cl)s2)o1`, the cytotoxicity was -1.5%. For the molecule `CC(C)(C)C(=O)/C=C(N)/C=C/c1ccccc1`, the cytotoxicity is -7%. To `N#Cc1c(N)oc(-c2ccccc2)c1-c1ccccc1` belongs -9.5%; to `Fc1ccc(-c2nnc(SCc3ncc(-c4ccccc4)o3)n2CC2CCCO2)cc1` (configuration not stated), -17.5%; to `O=C(Nc1nnc(-c2cccs2)o1)c1cccc(C(F)(F)F)c1`, 77.3% (active).

Regarding `CCCn1c(NC(=O)c2ccc(C)cc2)nc2ccccc21`, the cytotoxicity was -46.1%. As for `CCOC(=O)c1csc(NC(=O)c2ccc(S(=O)(=O)N(C)C)cc2)n1`, the figure is 5.4%. To `Cc1nc(SCC(=O)O)c2oc3ccccc3c2n1` belongs -10.8%.

As to `CCOc1ccccc1C1CC(=O)Nc2cc3c(cc21)OCO3` (configuration not stated), the cytotoxicity was 55.9% (active). To `O=C(O)CCC(=O)Nc1nnc(C(F)(F)F)s1` belongs -6.4%; to `Cc1cc(N2C(=O)C(=O)/C(=C(/O)c3ccc(Cl)cc3)C2c2cccc(Br)c2)no1` (configuration not stated), 60.6% (active). Regarding `Nc1c(C(=O)NCCN2CCOCC2)c2nc3ccccc3nc2n1-c1ccccc1`, the cytotoxicity was -0.8%. As to `Cc1ccccc1NC(=O)N1C2CCCC1CC(NC(=O)C(C)(C)C)C2` (configuration not stated), the cytotoxicity was -3.9%. For the molecule `CCSC1=C(C#N)C(c2ccccc2OC)CC(=O)N1` (configuration not stated), the cytotoxicity is -0.5%. To `Brc1ccc(-c2nc(-c3ccncc3)no2)o1` belongs 0.3%; to `CCC1S/C(=C(\C#N)C(=O)NCc2ccco2)N(c2ccc(F)cc2)C1=O` (configuration not stated), -16.6%; to `CCCCCOc1ccc(NS(C)(=O)=O)cc1`, -26.8%. Consider `Cc1occc1-c1nnc(SCc2nc3ccccc3c(=O)n2CC#N)n1C`, for which the cytotoxicity was -5.4%. For `Cc1cc(C(=O)OCC(=O)NC(=O)NC(C)(C)C)c(C)o1`, the cytotoxicity is -3.4%. Regarding `CCCCn1c(NC(=O)c2ccccc2Cl)c(C#N)c2nc3ccccc3nc21`, the cytotoxicity was 35.8%.

On to `COc1ccc2c(c1)sc1nc(-c3ccccc3)cn12`, for which the cytotoxicity is 53.3% (active). As for `Cc1cc(C)c2ccc(C)[n+]([O-])c2c1O`, the figure is -6.5%; as for `CCOC(=O)C1CCCN(Cc2ccccc2F)C1` (configuration not stated), 4.8%. As for `C=CCSC1=N/C(=C\C=C\c2ccco2)C(=O)S1`, the figure is 33.1%. `COc1ccccc1C1(CC(=O)N2CCOCC2)CCOC(C(C)C)C1` (configuration not stated): the cytotoxicity is -15.3%. For `COc1ccc(-c2nnnn2CCc2ccccc2)cc1`, the cytotoxicity is -2.2%. In the case of `O=C(O)COc1ccc(Oc2ccccc2)cc1`, the cytotoxicity was 10.4%. As for `COC(=O)C1C(=O)c2c([nH]c(C(=O)OCCOC(C)C)c2C)CC1C` (configuration not stated), the figure is -0.2%. As for `Cc1cc(C)c2c(CC(=O)N(CCC#N)Cc3cccnc3)coc2c1`, the figure is -1.9%.

With `C=C1[C@@H](C)C2[C@H](Cc3ccccc3)NC(=O)[C@]23OC(=O)CC[C@H](O)CCC[C@H](C)C/C=C/[C@H]3[C@@H]1O` (some centres not stated), the cytotoxicity is 59.8% (active).

Regarding `Cc1nn(C)c(C)c1S(=O)(=O)N1CCCC(C(=O)NC2CCCCC2)C1` (configuration not stated), the cytotoxicity is -4.9%. To `Cc1nc(NC2=NCN(Cc3ccc4c(c3)OCO4)CN2)nc2ccccc12` belongs 15.2%; to `Cc1nc(SCc2cccc(F)c2)[nH]c(=O)c1C#N`, -15.2%. As for `COCCCN1C(=O)c2[nH]nc(-c3cc(C)cc(C)c3O)c2C1c1ccc(O)c(OC)c1` (configuration not stated), the figure is 12%. To `CCOC(=O)c1cnn2c(C)cc(-c3ccc(F)cc3)nc12` belongs -18.9%. On to `CC(C)c1ccc(S(=O)(=O)N2CCN(CC(=O)Nc3ccc4c(c3)OCO4)CC2)cc1`, for which the cytotoxicity is 2.2%. To `OCCNc1ncnc2c1c(-c1ccccc1)c(-c1ccccc1)n2Cc1ccco1` belongs 21.6%; to `CCOC(=O)Nc1ccc2c(c1)Sc1ccccc1N2C(=O)CCN1CCOCC1`, 1.2%. For the molecule `O=C(C(NS(=O)(=O)c1cccs1)c1ccccc1)N1CCN(c2ccccc2)CC1` (configuration not stated), the cytotoxicity was -9.8%. To `Cc1noc(C)c1COC(=O)C1CC(O)CN1S(=O)(=O)c1ccc(Cl)cc1` (configuration not stated) belongs -5.6%.
